The values below come from PubChem BioAssay AID624417 (National Center for Advancing Translational Sciences (NCATS), 2012).

Molecules are shown by their SMILES. Among all 410,000 compounds or so, about 6,400 (1.6%) were called active. Inconclusive results (about 20%) are left out. Many of the other results were omitted from the sample, so actives are more common in it than they were. Values without a mark were called inactive. The call rests on the fitted dose curve; in most records, active means well fitted inhibition curve with a large enough effect; inconclusive means small, poorly fitted or top-dose-only effect; inactive means no such curve, though single readings can be large or run the other way.
On the % scale 0 is the no-effect control and ±100 the full control effect; potency means the concentration at half of the fitted maximal effect.

The target of the test is Glucagon-like peptide 1 receptor (Homo sapiens) (UniProt P43220). As to the kind of experiment: qHTS of GLP-1 Receptor Inverse Agonists (Inhibition Mode). Further: nearly all actives have a fitted effect of over 55% in size. As to conditions: HEK293 GLP-1R CRE-luciferase, luminescence, 24 h, GLP-1R form is constitutively active; series mostly up to 38.3 µM; activity change, negative = inhibition: at the top concentration. In a few lines: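 HEK293 cells stably co-expressing a cAMP-responsive luciferase reporter and constitutively active GLP-1R were seeded, incubated 12 h, then exposed to compounds for 24 h at 37 C. Luminescence was read 12 min after detection reagent; inverse agonists lower signal.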
Glucagon-like peptide 1 receptor (Homo sapiens), sequence (P43220 whole entry, looked up): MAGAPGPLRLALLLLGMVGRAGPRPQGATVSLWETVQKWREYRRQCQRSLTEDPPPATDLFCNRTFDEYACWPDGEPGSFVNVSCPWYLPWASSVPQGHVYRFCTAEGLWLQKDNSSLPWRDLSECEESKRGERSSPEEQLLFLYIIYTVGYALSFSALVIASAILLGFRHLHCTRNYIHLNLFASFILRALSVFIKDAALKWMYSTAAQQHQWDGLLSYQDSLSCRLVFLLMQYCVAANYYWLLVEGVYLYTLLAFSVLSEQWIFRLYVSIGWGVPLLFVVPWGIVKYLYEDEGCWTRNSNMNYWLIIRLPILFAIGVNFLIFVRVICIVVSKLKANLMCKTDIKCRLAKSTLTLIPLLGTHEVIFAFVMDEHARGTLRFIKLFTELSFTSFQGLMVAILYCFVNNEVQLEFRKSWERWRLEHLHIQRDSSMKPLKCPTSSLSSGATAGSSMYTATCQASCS
(Quantitative high-throughput screening tests each substance at several concentrations.)
Regarding `CCCNC(=O)C1(C)CCCN(Cc2c(C)nn(-c3ccccc3)c2C)C1` (stereo not given), the “activity change, negative = inhibition” value was -17.1%.

For the compound `CN(C)S(=O)(=O)c1cccc(NC(=O)Cc2ccsc2)c1`, the “activity change, negative = inhibition” value was 31.4%.

For the compound `COc1ccc(N2C(=O)C(Cc3ccccc3)NC2=S)cc1` (stereo not given), the “activity change, negative = inhibition” value is 22.3%.

Consider `Cc1cc(Cl)ccc1NC(=O)Cc1ccc(NC(=O)N2CCCCc3ccccc32)cc1`, for which the “activity change, negative = inhibition” value was 1.66%.

As for `O=C(C(=O)N1CCC(c2ccccc2)CC1)c1ccccc1`, the “activity change, negative = inhibition” value was 16%. As to `CCN(CC)CCN(C(=O)c1ccc2c(c1)CCCC2)c1nc2c(OC)cccc2s1`, the Potency was 11.2 µM (active). As for `c1ccc2c(CCN3CCNC[C@H]3Cc3cccc4ccccc34)cccc2c1`, the “activity change, negative = inhibition” value is -11.6%.

As to `CNc1cc(-c2c(OC)cccc2OC)ncn1`, the “activity change, negative = inhibition” value was 12.1%.

For the compound `CCNC(=O)CN(c1ccc(C)cc1)S(=O)(=O)c1ccc(SC)cc1`, the “activity change, negative = inhibition” value is -13.4%. Regarding `CC(C)c1nc2ccc(C(=O)O)cc2[nH]1`, the “activity change, negative = inhibition” value was -1.32%. Still for that read-out and setting: to `CCCNC(=O)C1(C)CCCN(C(=O)c2oc3ccccc3c2C)C1` (stereo not given) belongs 17.5%; to `CC(=O)Nc1ccc(NC(=O)CSCc2cnn(-c3ccccc3)c2-n2cccc2)cc1`, 0%. Still for that read-out and setting: the value for `CN(C)C1CN(Cc2cn(Cc3ccccc3)nn2)S(=O)(=O)C1` (stereo not given) was 8.92%. The same measure, in the same setting: to `O=C(COC(=O)CSc1ccccc1)Nc1ccc(F)cc1F` belongs -0.781%. `CSc1nsc(SC)c1NC(=O)OC1CCCCC1`: the Potency was 7.08 µM (active). `COC(=O)CNC(=O)c1cc(-c2ccncc2)nc2ccccc12`: the “activity change, negative = inhibition” value was 6.15%.

In the case of `O=C(NCc1ccc(Cl)cc1)NCc1ccc(Cl)cc1`, the activity change, negative = inhibition is -0.855% [at 7.66 µM]. As for `COc1ccc(CN(CC(=O)NC2CCCC2)C(=O)CCC(=O)Nc2cc(C)on2)cc1`, the “activity change, negative = inhibition” value is -8.66%. With `COc1cc(C2CC(=O)c3cnc(NC(C)=O)nc3C2)cc(OC)c1OC` (stereo not given), the “activity change, negative = inhibition” value is 30.8%. The same measure, in the same setting: to `Cc1cc2oc(=O)cc(CN(C)Cc3ccccc3)c2cc1Cl` belongs -22.1%. Consider `Cc1ccc(S(=O)(=O)NC(=O)Nc2nc(-c3ccc(F)c(F)c3)cs2)cc1`, for which the “activity change, negative = inhibition” value was 5.25%. With `CCc1ccc(OCC(=O)NCC(c2ccc(Cl)cc2)N2CCCCC2)cc1` (stereo not given), the Potency was 8.91 µM (active). With `CCOC(=O)N(C)c1c(CC)nc2c(OCc3ccccc3C(=O)OC)cccn12`, the “activity change, negative = inhibition” value is 13.9%.

As for `O=C(CSc1ccccc1)Nc1cc(Cl)ccc1Oc1ccccc1`, the Potency was 11.2 µM (active). As to `COc1ccc([C@H]2C[C@@H](n3cc(COC(=O)c4ccccc4)nn3)[C@H](O)CN2C(=O)c2cccs2)cc1`, the “activity change, negative = inhibition” value is -28.9%. Turning to `COc1ccc(CN(C)C(=S)Nc2ccc(Cl)cc2Cl)cc1`, the Potency was 7.08 µM (active). With `Cc1cc(Cl)ccc1OCCCC(=O)Nc1cccc(-n2cnnn2)c1`, the Potency is 10 µM (active). Turning to `S=C(NCc1ccc(Cl)cc1)NC12CC3CC(CC(C3)C1)C2`, the Potency is 8.91 µM (active). Regarding `CCCCCCSc1ccc([C@@H]2[C@@H]3C(=O)N(CC)C(=O)[C@@H]3[C@]3(C(=O)OC)CCCCN23)cc1OC`, the Potency is 11.2 µM (active). `COc1ccc(C2CC(c3ccc(C)cc3)Nc3ncnn32)cc1` (stereo not given): the “activity change, negative = inhibition” value is 5.72%. On to `Cc1cccc(C)c1NC(=O)CNC(=O)c1ccc(N2CCOCC2)c([N+](=O)[O-])c1`, for which the “activity change, negative = inhibition” value is 13.7%.

As to `CCc1nc2ccc(C(=O)N3CCC(O)(Cc4ccccc4)CC3)cn2c1N(C)C(=O)Cc1ccccc1`, the “activity change, negative = inhibition” value is -20%. On to `CCc1cccc(C)c1NS(=O)(=O)c1cc(Br)cnc1N`, for which the Potency is 10 µM (active). Take `CSc1ncnc2c1ncn2CCCNCc1ccco1`: the “activity change, negative = inhibition” value is 14.9%. Still for that read-out and setting: to `CCCCN1CC(N2CCN(Cc3cccc(C)c3)CC2)CS1(=O)=O` (stereo not given) belongs -22.9%. For the compound `COc1ccc(C(=O)OCC(=O)N2CC(=O)Nc3ccccc32)cc1Br`, the “activity change, negative = inhibition” value was 17.7%. For `CCN1C(=O)[C@H]2[C@@H](c3ccc(-c4ccc(OC)cc4)cc3)N[C@@](Cc3ccccc3)(C(=O)OC)[C@H]2C1=O`, the “activity change, negative = inhibition” value is -7.01%. As for `CCCCN(C)C(=O)C1CCN(Cc2ccccn2)CC1`, the “activity change, negative = inhibition” value is -6.28%. Still for that read-out and setting: to `COc1ccc(N2CCN(S(=O)(=O)c3cc(Br)cnc3N)CC2)cc1` belongs 11.4%; to `CC(C)(C)S(=O)N1Cc2cc(C(=O)NCCCN3CCOCC3)nc(-c3cccc(-c4cc5ccccc5o4)c3)c2[C@H]1CCO` (stereo not given in full), 4.49%; to `CCCC(=O)N1CCC1(C)C(=O)NS(=O)(=O)c1ccc(Cl)cc1` (stereo not given), 4.5%. Still for that read-out and setting: the value for `Cc1ccccc1S(=O)(=O)NC(=O)C1(C)CCN1C(=O)Cc1ccc(Cl)cc1Cl` (stereo not given) was -6.45%. In the case of `CC(=O)Nc1ccc2c3c(ccc([N+](=O)[O-])c13)CC2`, the “activity change, negative = inhibition” value was 1.13%. With `CC1(C(=O)Nc2ccc3c(c2)OCCO3)CSCC(=O)N1CCOc1ccccc1` (stereo not given), the “activity change, negative = inhibition” value is -16.3%. Turning to `CC1(C(=O)O)CCN1C(=O)/C=C/c1ccccc1` (stereo not given), the “activity change, negative = inhibition” value was 3.55%. In the case of `CCn1c(SCC(=O)N2CCCC2=O)nc2ccccc21`, the “activity change, negative = inhibition” value is -4.71%. Still for that read-out and setting: the value for `CCC(=O)NC(=S)Nc1ccc(NC(=O)c2ccco2)c(Cl)c1` was 56.6%; that for `CS(=O)(=O)N(CC(=O)N1CCc2ccccc2C1)c1ccc(Br)cc1` was -28.2%; that for `CC1(C)CN(Cc2cccnc2)C(=O)[C@H]1CC(=O)Nc1ccc(Br)cc1` was 12.3%. Consider `Cc1cccc(NC(=S)N(CCN(C)C)C(C)c2ccco2)c1` (stereo not given), for which the “activity change, negative = inhibition” value was -25.9%.
